# Source: the supplement of paper PMC6555819
# Assays:
# Assay in all cases: PBM binding z-score (relative to random genomic background probes); higher = stronger binding; sequences stand for … in GC…GCGATTGACAGCGTAGAATGAAGG
# [1] = system: FXR:RXRa (NR concentration 270 nM, RXRa partner concentration 90 nM)
# How it was run: (§1)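 Custom Agilent 4×180K protein-binding microarrays carried double-stranded probes, each with a 34-nt variable region. These regions held direct-repeat seeds, single-nucleotide variants, half-site ablations and random human genomic background sequences. Ligand-free nuclear receptor dimers were incubated on the arrays for 1 h, antibodies against each partner (one per run) detected binding, and scanned fluorescence was regression-normalized. Binding z-scores take the random background probes as reference.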
# [2] = system: LXRa:RXRa (NR concentration 270 nM, RXRa partner concentration 90 nM)
# How it was run: as §1
# [3] = system: LXRa homodimer (NR concentration 270 nM)
# How it was run: as §1
# [4] = system: LXRb:RXRa (NR concentration 270 nM, RXRa partner concentration 90 nM)
# How it was run: as §1
# [5] = system: LXRb homodimer (NR concentration 270 nM)
# How it was run: as §1
# [6] = system: PPARa:RXRa (NR concentration 270 nM, RXRa partner concentration 90 nM)
# How it was run: as §1
# [7] = system: PPARg:RXRa (NR concentration 180 nM, RXRa partner concentration 90 nM)
# How it was run: as §1
# [8] = system: PPARg:RXRa 270nM:90nM, anti-RXR (NR concentration 270 nM, RXRa partner concentration 90 nM)
# How it was run: as §1
# [9] = system: PPARg:RXRa 30nM:10nM, anti-RXR (NR concentration 30 nM, RXRa partner concentration 10 nM)
# How it was run: as §1
# [10] = system: PPARg:RXRa 90nM:30nM, anti-RXR (NR concentration 90 nM, RXRa partner concentration 30 nM)
# How it was run: as §1
Sequence,PBM binding z-score [1],PBM binding z-score [2],PBM binding z-score [3],PBM binding z-score [4],PBM binding z-score [5],PBM binding z-score [6],PBM binding z-score [7],PBM binding z-score [8],PBM binding z-score [9],PBM binding z-score [10]
TCGTGTAGATCAACAGGAGGTTAAGAAAGATCGA,-0.127,1.13,0.0557,0.789,-0.51,1.22,-0.0865,1.04,1.84,1.52
CCTTACCGGTCACTCCAGGTTATAGCATCGGAGT,2.6,6.15,4.71,2.67,1.65,1.3,0.603,0.901,0.0814,0.653
CCGACTGGAGCAGAAAGGTTACCATACCATCCGG,0.42,0.894,-0.0298,0.813,-0.611,1.77,1.61,2.5,0.683,2.24
TCATATAGGTAAATGCTAGTTGAAAGTCCGATCT,0.79,0.719,0.081,0.689,-0.0232,1.09,0.625,1.79,3.76,2.81
GGAACGAGGGCAAAGTTGATCGCATCTGTCGACG,1.11,0.829,-0.561,0.545,-0.311,3.82,6.68,6.95,5.94,7.29
TTACCAAGGTGAGCAGAGGTCGTTGATCCAACTC,1.14,1.86,-0.283,1.37,-0.627,2.38,2.17,2.89,0.857,2.68
GGAACGAGGGCCTTCGAGTTGATAGCATGGCGAT,-0.344,-0.805,-0.648,-0.91,-1.22,-0.579,0.209,-0.359,-0.539,-0.758
TCATATAGGTACATGCTAGGTGAAAGTCCGATCT,0.846,1.11,0.242,0.622,0.134,1.15,0.699,2.04,3.56,2.99
GCTGCTAGGCCAACTGATGGTCAGCTAAAGCTCG,-0.828,-0.78,-0.908,-1.3,-1.01,-1.2,-0.468,-0.849,-1.22,-1.14
TCTTGTAGATCAGCAGGTAAAGAAAGCTGGCCAA,0.051,0.0639,-0.443,-0.119,-0.519,0.422,-0.331,0.955,2.5,1.69
TCATATAGGTAATACAGGTAAAAGTCGGCATCTA,1.15,1.13,0.377,0.915,0.455,1.48,1.61,2.58,4.14,3.49
AGAACGAGCGCACGCTGAGTTGATAGCAGAGTAG,-0.57,-0.901,-0.709,-1.02,-1.26,-1.16,0.302,-0.706,-0.622,-0.45
GATACAGGGTCAGCCAGAGGCCAGAGTATGGAAA,4.61,2.94,-0.284,2.56,-0.975,4.69,4.13,3.7,0.98,2.28
CAAACTAGGTCACAGAGGCCAAAGTCCGTGCGTA,4.93,3.79,1.02,2.66,0.0915,5.36,8.81,7.33,5.35,7.09
CTCGAAAGGTCGTGCTCACGTGAGTATACCAAAC,5.21,3.95,0.0228,3.69,0.397,5.07,2.9,3.42,0.773,2.12
ATCTCTAGGTAACAAGTTCAGTGATAGAGAGGAC,0.623,0.613,0.594,0.524,1.01,1.34,1.67,1.87,1.19,1.53
CAAACTTGGTCACCGGAAGGTCAAAGTCCGCATG,3.58,3.72,3.5,3.39,0.75,3.7,2.29,3,0.605,2.01
CCTTACGGGGCACTGACAGGTTATAGCATTTGGA,-0.345,0.0473,-0.267,0.0491,-0.831,0.455,0.465,-0.156,-0.0268,-0.232
TGTCAAAATTCAAAGGTAACGTAAGTATCCACAC,0.567,0.663,-0.00824,0.809,0.161,1.13,0.99,1.47,0.972,1.39
AGAATGAGGTTACCAAAGATCAGGAAAACGCTTG,1.7,6.01,-0.322,3.66,-0.00832,3.51,2.7,2.54,0.962,2.01
CCTTACGGGTCACTCCAGGTTGTAGCATCGGAGT,4.5,6.32,0.477,3.72,0.0911,4.42,2.92,3.54,0.72,2.5
CAAACTAGGTCAGGAAAGGTCAAAGTCGAATGAC,6.17,6.74,6.35,6.12,1.93,6.08,8.46,6.82,4.45,6.88
CCTTACCGGTCACTGACAGGTTATAGCATTTGGA,1.09,1.89,1.73,1.31,0.619,1.49,0.664,0.675,0.114,0.418
TAGCCTAGGTCATTCCGGGGCCAGTATAGAAAGC,4.26,3.29,0.811,2.53,1.33,3.21,1.75,2.04,0.233,1.01
ATCTCTAGGAAACAAGTTCAGTGAAAGAGAGGAC,0.431,0.902,0.383,0.587,0.528,0.467,0.409,0.0222,0.37,-0.00536

Sequence,PBM binding z-score [1],PBM binding z-score [2],PBM binding z-score [3],PBM binding z-score [4],PBM binding z-score [5],PBM binding z-score [6],PBM binding z-score [7],PBM binding z-score [8],PBM binding z-score [9],PBM binding z-score [10]
CGAACTAGGTCAAGGACAGGGAATCTCCGCACGC,3.17,2.12,0.324,1.32,-0.364,4.52,7.01,6.26,3.78,5.95
CCTCGGAGGACAACAGGAGATCAGAGCTGCCAGA,-0.269,-0.36,-0.193,-0.853,-1.12,-0.626,0.424,-0.794,-0.377,-0.822
TCTTGTAGATTAACAGGAGGTTAAGAAAGATCGA,0.498,1.41,0.483,0.95,-0.0109,1.06,0.145,1.41,2.67,1.89
ATCTCTAGGTAAAGTACAGTGAAAGATCGATAGA,0.412,0.617,0.207,0.131,0.745,0.0903,0.761,0.842,0.832,0.623
TCTTCTAGATCAATAGAGGTTAAGAAAGTGCGCT,0.907,3.4,0.664,1.92,0.831,1.9,0.156,2,3.32,2.76
CCAACGAGGGCATGAGTTGATAGCAAATGCCGAT,0.351,0.134,-0.411,-0.153,-0.701,0.994,1.05,0.858,-0.155,0.242
TAGCCTTGGTCATGGGCCAGTATACCACGCGAAC,-0.772,-0.685,-0.571,-0.54,-1.16,-0.311,0.351,-0.0225,-0.592,-0.107
CGAACTAGGTCATCCAGGACAATGAATACATTGA,4.61,2.74,0.73,2.14,0.294,4.83,7.88,6.22,4.07,6.1
TGAATGAGGTTAAAGATCTGGGAACGTGGCGTCG,2.5,2.16,-0.214,1.46,0.347,3.54,2.7,3.6,1.69,2.98
GGAACGAGGGCAAAGATGATAGCATCTGTCGACG,0.376,0.281,-0.604,0.258,-0.642,2.65,3.63,4.6,2.92,4.39
GCTAGTTGGTCAGTAAAAGGTCAGACACCGGTCG,1.99,3.15,2.83,2.74,0.106,3.24,1.79,3.25,1.03,2.7
AGAATGAGGTTTTACGTAGATCAGGGAAGAAAGT,-0.139,-0.0557,-0.184,-0.13,-0.304,-0.000129,0.251,-0.0665,0.263,0.297
CCAGACAGATGAGAAGGTAACTCAGCCTCGATTA,-0.147,-0.0249,0.532,-0.254,-0.206,-0.358,0.455,-0.402,-0.157,-0.366
CTCGCAAGGTCGTGCTCAGGTGAGTATACCAAAC,2.12,1.71,-0.122,1.37,-0.498,2.81,0.423,1.04,-0.426,0.224
ATCTCTAGGTAAAAGTTCAGTCAATCCCGAGGAT,0.989,1.98,1.79,1.6,1.34,4.61,8.25,8.34,7.47,9.66
TCTCGGAGGACACGAAAGGTCAGAGATCGACATC,3.24,3.71,2.64,3.32,0.0145,3.65,1.5,2.75,2.97,2.88
CCGGGTAGGTTATGGGGCATTCAGGCAACGGTGA,0.235,0.484,0.0736,0.904,-0.348,1.54,2.18,3.16,0.788,2.58
ATCGAGAGGTCGAGGTGAGTATAGAGAAAGGGAA,2.84,2.37,-0.153,1.78,-0.102,3.68,2.19,2.16,0.414,1.15
GCCAGTTGGTCAGTAAAAGGTCACACACCGGTCG,3.07,4.03,4.4,3.89,-0.0245,4.36,2.75,4.34,1.84,3.62
AGAATGAGGTTATTAAGATCAGGGTATTGCGGTC,1.3,1.29,0.345,1.09,0.122,2.46,1.41,1.62,0.322,0.93
TCAGACAGGTGAAGGTACCTCAGGTACGCAGTCG,0.559,0.611,-0.182,0.0572,-0.29,1.13,0.642,1.8,3.41,2.54
TCTATTAGTTGAAGGGCAACGGACGAGTCCGTTT,0.568,0.993,0.2,1.07,0.679,1.06,0.0889,2.19,3.6,2.89
GGAACGAGGGCATTCGAGTTGGTAGCATGGCGAT,0.825,0.72,-0.575,-0.0954,-1.08,1.06,0.508,0.442,-0.573,-0.227
CTCAAAAGGTCGTGCTCAGGTGAGTATACCAAAC,5.46,4.03,0.165,3.42,0.129,4.98,3.14,3.85,0.896,2.75
